# This is one part of a sample in which the strongest signals are shown more often than they occur.
# Experiments:
# Experiment in all cases: glycan array binding signal (z-score within array); higher = stronger binding
# Conditions in all cases: glycan notation: IUPAC condensed, linker removed
# [1] = target: Fuc(a1-2)Gal(b1-3)GalNAc(a1-3)[Fuc(a1-2)]Gal(b1-4)GlcNAc
# Procedure, shortened: (§1)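 Arrays were curated from the Consortium for Functional Glycomics database, 3228 in total, and kept only where the protein sequence was available. Binding is expressed as a within-array Z-score. This score was averaged across arrays of the same protein sequence at different concentrations or buffers and across linkers, and negative values can be read as non-binding.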
# [2] = target: Fuc(a1-2)Gal(b1-4)GlcNAc(b1-2)Man(a1-3)[Fuc(a1-2)Gal(b1-4)GlcNAc(b1-2)Man(a1-6)]Man(b1-4)GlcNAc(b1-4)GlcNAc
# Procedure, shortened: as §1
# [3] = target: Fuc(a1-2)Gal(b1-4)GlcNAc(b1-2)Man(a1-3)[Fuc(a1-2)Gal(b1-4)GlcNAc(b1-2)Man(a1-6)]Man(b1-4)GlcNAc(b1-4)[Fuc(a1-6)]GlcNAc
# Procedure, shortened: as §1
# [4] = target: Fuc(a1-2)Gal(b1-4)GlcNAc(b1-6)GalNAc
# Procedure, shortened: as §1
# [5] = target: Fuc(a1-2)Gal6S(b1-3)GlcNAc6S
# Procedure, shortened: as §1
# [6] = target: Fuc(a1-2)Gal6S(b1-4)Glc6S
# Procedure, shortened: as §1
# [7] = target: Fuc(a1-2)[Gal(a1-3)]Gal(b1-3)GlcNAc(b1-2)Man(a1-3)[Fuc(a1-2)[Gal(a1-3)]Gal(b1-3)GlcNAc(b1-2)Man(a1-6)]Man(b1-4)GlcNAc(b1-4)[Fuc(a1-6)]GlcNAc
# Procedure, shortened: as §1
# [8] = target: Fuc(a1-2)[Gal(a1-3)]Gal(b1-4)GlcNAc(b1-2)Man(a1-3)[Fuc(a1-2)[Gal(a1-3)]Gal(b1-4)GlcNAc(b1-2)Man(a1-6)]Man(b1-4)GlcNAc(b1-4)[Fuc(a1-6)]GlcNAc
# Procedure, shortened: as §1
# [9] = target: Fuc(a1-2)[Gal(a1-3)]Gal(b1-4)[Fuc(a1-3)]GlcNAc
# Procedure, shortened: as §1
# [10] = target: Fuc(a1-2)[GalNAc(a1-3)]Gal(b1-3)GalNAc(a1-3)[Fuc(a1-2)]Gal(b1-4)GlcNAc
# Procedure, shortened: as §1
# [11] = target: Fuc(a1-2)[GalNAc(a1-3)]Gal(b1-3)GlcNAc
# Procedure, shortened: as §1
# [12] = target: Fuc(a1-2)[GalNAc(a1-3)]Gal(b1-3)GlcNAc(b1-2)Man(a1-3)[Fuc(a1-2)[GalNAc(a1-3)]Gal(b1-3)GlcNAc(b1-2)Man(a1-6)]Man(b1-4)GlcNAc(b1-4)[Fuc(a1-6)]GlcNAc
# Procedure, shortened: as §1
# [13] = target: Fuc(a1-2)[GalNAc(a1-3)]Gal(b1-3)GlcNAc(b1-3)GalNAc
# Procedure, shortened: as §1
# [14] = target: Fuc(a1-2)[GalNAc(a1-3)]Gal(b1-3)GlcNAc(b1-6)GalNAc
# Procedure, shortened: as §1
# [15] = target: Fuc(a1-2)[GalNAc(a1-3)]Gal(b1-4)GlcNAc(b1-2)Man(a1-3)[Fuc(a1-2)[GalNAc(a1-3)]Gal(b1-4)GlcNAc(b1-2)Man(a1-6)]Man(b1-4)GlcNAc(b1-4)GlcNAc
# Procedure, shortened: as §1
# [16] = target: Fuc(a1-2)[GalNAc(a1-3)]Gal(b1-4)GlcNAc(b1-3)GalNAc
# Procedure, shortened: as §1
# [17] = target: Fuc(a1-2)[GalNAc(b1-3)]Gal
# Procedure, shortened: as §1
# Fuc(a1-3)GlcNAc = target: Fuc(a1-3)GlcNAc
# Procedure, shortened: as §1
# [18] = target: Fuc(a1-3)[GalNAc(b1-4)]GlcNAc6S
# Procedure, shortened: as §1
# [19] = target: Fuc(a1-3)[GalNAc3S(b1-4)]GlcNAc
# Procedure, shortened: as §1
# Fuc(b1-3)GlcNAc = target: Fuc(b1-3)GlcNAc
# Procedure, shortened: as §1
# [20] = target: Gal(a1-3)Gal(b1-4)GlcNAc(b1-3)GalNAc
# Procedure, shortened: as §1
# [21] = target: Gal(b1-3)GalNAc(a1-3)[Fuc(a1-2)]Gal(b1-4)Glc
# Procedure, shortened: as §1
# [22] = target: Gal(b1-3)GlcNAc(b1-2)Man(a1-3)[Gal(b1-3)GlcNAc(b1-2)Man(a1-6)]Man(b1-4)GlcNAc(b1-4)[Fuc(a1-6)]GlcNAc
# Procedure, shortened: as §1
# [23] = target: Gal(b1-4)GalNAc(a1-3)[Fuc(a1-2)]Gal(b1-4)GlcNAc
# Procedure, shortened: as §1
# Gal(b1-4)Glc = target: Gal(b1-4)Glc
# Procedure, shortened: as §1
# [24] = target: Gal(b1-4)GlcNAc(b1-2)Man(a1-3)[Gal(b1-4)GlcNAc(b1-2)][GlcNAc(b1-4)]Man(b1-4)GlcNAc(b1-4)GlcNAc
# Procedure, shortened: as §1
# [25] = target: Gal(b1-4)GlcNAc(b1-3)Gal(b1-4)[Fuc(a1-3)GlcNAc(b1-6)]Gal(b1-4)Glc
# Procedure, shortened: as §1
# Gal6S(b1-4)Glc = target: Gal6S(b1-4)Glc
# Procedure, shortened: as §1
# Gal6S(b1-4)GlcNAc6S = target: Gal6S(b1-4)GlcNAc6S
# Procedure, shortened: as §1
# GlcA(b1-6)Gal = target: GlcA(b1-6)Gal
# Procedure, shortened: as §1
# [26] = target: GlcNAc(b1-2)Man(a1-3)[GlcNAc(b1-2)Man(a1-6)]Man(b1-4)GlcNAc(b1-4)[Fuc(a1-6)]GlcNAc
# Procedure, shortened: as §1
# [27] = target: GlcNAc(b1-2)[GlcNAc(b1-4)]Man(a1-3)[GlcNAc(b1-4)][GlcNAc(b1-2)[GlcNAc(b1-6)]Man(a1-6)]Man(b1-4)GlcNAc(b1-4)[Fuc(a1-6)]GlcNAc
# Procedure, shortened: as §1
# [28] = target: GlcNAc(b1-4)[GlcNAc(b1-6)]GalNAc
# Procedure, shortened: as §1
# [29] = target: Neu5Ac(a2-3)Gal(b1-4)GlcNAc(b1-2)[Neu5Ac(a2-3)Gal(b1-4)GlcNAc(b1-6)]Man(a1-6)[Neu5Ac(a2-3)Gal(b1-4)GlcNAc(b1-2)Man(a1-3)]Man(b1-4)GlcNAc(b1-4)GlcNAc
# Procedure, shortened: as §1
# [30] = target: Neu5Ac(a2-3)Gal(b1-4)[Fuc(a1-3)]GlcNAc(b1-3)Gal(b1-4)GlcNAc
# Procedure, shortened: as §1
# [31] = target: Neu5Ac(a2-3)Gal(b1-4)[Fuc(a1-3)]GlcNAc(b1-3)GalNAc
# Procedure, shortened: as §1
# [32] = target: Neu5Ac(a2-3)GalNAc(b1-4)GlcNAc
# Procedure, shortened: as §1
# [33] = target: Neu5Ac(a2-6)Gal(b1-4)GlcNAc(b1-3)Gal(b1-4)[Fuc(a1-3)]GlcNAc(b1-3)Gal(b1-4)[Fuc(a1-3)]GlcNAc
# Procedure, shortened: as §1
# [34] = target: Neu5Ac(a2-6)Gal(b1-4)GlcNAc(b1-6)[Gal(b1-3)GlcNAc(b1-3)]Gal(b1-4)Glc
# Procedure, shortened: as §1
# [35] = target: Neu5Ac(a2-6)GlcNAc(b1-4)GlcNAc
# Procedure, shortened: as §1
# [36] = target: Neu5Ac(a2-8)Neu5Ac(a2-8)Neu5Ac
# Procedure, shortened: as §1
# [37] = target: Neu5Gc(a2-3)Gal(b1-3)GlcNAc
# Procedure, shortened: as §1
# Neu5Gc(a2-3)Gal(b1-4)Glc = target: Neu5Gc(a2-3)Gal(b1-4)Glc
# Procedure, shortened: as §1
binder,measurement,setting,value
"CvGal1 (Crassostrea virginica), A7Y0I5 (protein) MTYQISKISQPFTSYIPNGLHIGKHLLLRGRVSYGTEAFAINLQQNPEPCNGEVAFHFNPRPGEQQCVRNSFDGGSWMDEERDQPHFPFDEGRSFTLRIEVAEEGFRTYVNGKPYVNFSHRLDLGNVHYLYLTEGAEFYDISYQDRYTLPYKSEIPQQMNVGKAVRIRGASQDNDGFSVNFACDPDNENCAFHFNPRPNEGVVVRNANLGGWGDEERDYEAEFPFHPYNYFDAMFICTDDKYLVHVNDKYFTEFNHRGGVDASSFFNIVGNLDIQDVEYFEPLEDDFVKTIPSGLVKGDVLIFRGFMKPGGDTFSINFMNGYSVEDDIAFHLNPRVGEGQVVMNCCMGGAWGDEEREDIPSPLADREPFEVKVVVKKNKFKVYVNGKKCMKFAARGNLEDIKGVNIKGEAYVYEVKLERKLEDSWEYLPGGFRVGGWVVVQAIPKKGSEGFAINFRTGSDEDSDIAFHFNPRLQENCTIRNSCAGGAWGGEERDQPDFPFEKKDTCEIAIQAQPDRFVTYVNGKRYIEFNHRLPLESITCVELTGRADFFEPKFF",glycan array binding signal (z-score),[1],6.13
same,glycan array binding signal (z-score),[2],0.157
same,glycan array binding signal (z-score),[3],-0.053
same,glycan array binding signal (z-score),[4],-0.258
same,glycan array binding signal (z-score),[5],-0.213
same,glycan array binding signal (z-score),[6],-0.259
same,glycan array binding signal (z-score),[7],0.478
same,glycan array binding signal (z-score),[8],1.42
same,glycan array binding signal (z-score),[9],-0.263
same,glycan array binding signal (z-score),[10],3.63
same,glycan array binding signal (z-score),[11],4.14
same,glycan array binding signal (z-score),[12],4.71
same,glycan array binding signal (z-score),[13],1.75
same,glycan array binding signal (z-score),[14],3.97
same,glycan array binding signal (z-score),[15],6.1
same,glycan array binding signal (z-score),[16],5.16
same,glycan array binding signal (z-score),[17],-0.306
same,glycan array binding signal (z-score),Fuc(a1-3)GlcNAc,-0.088
same,glycan array binding signal (z-score),[18],-0.215
same,glycan array binding signal (z-score),[19],-0.259
same,glycan array binding signal (z-score),Fuc(b1-3)GlcNAc,-0.219
same,glycan array binding signal (z-score),[20],-0.197
same,glycan array binding signal (z-score),[21],3.55
same,glycan array binding signal (z-score),[22],-0.265
same,glycan array binding signal (z-score),[23],4.11
same,glycan array binding signal (z-score),Gal(b1-4)Glc,-0.253
same,glycan array binding signal (z-score),[24],-0.195
same,glycan array binding signal (z-score),[25],-0.264
same,glycan array binding signal (z-score),Gal6S(b1-4)Glc,-0.291
same,glycan array binding signal (z-score),Gal6S(b1-4)GlcNAc6S,-0.182
same,glycan array binding signal (z-score),GlcA(b1-6)Gal,-0.259
same,glycan array binding signal (z-score),[26],-0.3
same,glycan array binding signal (z-score),[27],-0.249
same,glycan array binding signal (z-score),[28],-0.23
same,glycan array binding signal (z-score),[29],-0.283
same,glycan array binding signal (z-score),[30],-0.226
same,glycan array binding signal (z-score),[31],-0.166
same,glycan array binding signal (z-score),[32],-0.277
same,glycan array binding signal (z-score),[33],-0.28
same,glycan array binding signal (z-score),[34],-0.245
same,glycan array binding signal (z-score),[35],-0.303
same,glycan array binding signal (z-score),[36],-0.236
same,glycan array binding signal (z-score),[37],-0.239
same,glycan array binding signal (z-score),Neu5Gc(a2-3)Gal(b1-4)Glc,-0.311

# Reference: the supplement of paper PMC8728848
